The list is not random: actives were taken first. Their share in the collection is about 7.3%.
Vaccinia mCherry: vaccinia inhibition (mCherry reporter). 310,000 tested, 0.63% active. Vaccinia virus mCherry reporter infection, fluorescence. Potency, µM (series often up to 36.5 µM), without a hit: at the top dose activity change, negative = inhibition, most hits filed as inhibitors; calls by dose curve; tested in A549 cells; further: potency means the concentration at half of the fitted maximal effect; nearly all actives have a fitted effect of over 35% in size
FMDV antiviral: foot and mouth disease virus antiviral activity; FMDV antiviral cell-based qHTS; Potency, µM (highest dose often 57.9 µM), for the others: at the highest dose activity change, negative = inhibition, hits mostly inhibitors; 410,000 tested, 1.2% active; AID 1159524; calls by dose curve; tested in HEK293T cells; further: read-out not given here; potency means the concentration at half of the fitted maximal effect; nearly all actives have a fitted effect of over 45% in size
HCMV antiviral: human cytomegalovirus inhibition. AID 1259415. HFF cells, HCMV-luciferase reporter, 72 h; stronger effect = lower value. 410,000 tested, 4.5% active. activity change, negative = inhibition, % at 57.5 µM; in the data active means activity change below about -60%; inconclusive means no clear call, values can overlap the other calls; inactive means above about -39%
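Two-dose cell screen: HFF monolayers treated with compounds and infected with luciferase-expressing HCMV at 1 PFU/cell, 72 h at 37C, then lysed for luciferase measurement.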
HCV inhibitor: HCV inhibition; Huh7.5.1 HCVcc-Cre infection, luciferase reporter, 44 h; Potency, µM (highest dose often 41.8 µM), inactives show top-dose activity change, negative = inhibition, most hits filed as inhibitors; 340,000 tested, 3.4% active; AID 651820; active means well fitted inhibition curve with a large enough effect; inconclusive means small, poorly fitted or top-dose-only effect, or another doubt; inactive means no such curve, though single readings can be large or run the other way; further: potency means the concentration at half of the fitted maximal effect
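A cell-based infection assay in which seeded cells (1,000 per well) receive test compound after 4 h, are inoculated with HCVcc-Cre at approximately 0.5 moi, and are incubated 44 h before luminescence detection.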
VACV Venus inh: vaccinia inhibition (Venus reporter); Vaccinia virus Venus reporter expression, fluorescence; Potency, µM (top dose mostly 36.5 µM), for inactives: at the top dose activity change, negative = inhibition, usual class: inhibitors; 330,000 tested, 0.46% active; AID 720580; calls by dose curve; tested in A549 cells; further: potency means the concentration at half of the fitted maximal effect; nearly all actives have a fitted effect of over 30% in size
* = called active by the depositor; i = inactive; ? = inconclusive; . = no result shown; + = active, no number; ! = repeats disagree; [ ] = another dose, or the depositor's remark. On the % scale 0 is the no-effect control and ±100 the full control effect.

SMILES	Vaccinia mCherry	FMDV antiviral	HCMV antiviral	HCV inhibitor	VACV Venus inh
CCc1cccc(NC(c2nnc(-c3ccccc3)o2)c2ccc(F)cc2Cl)c1 (stereo unspecified)	-20.6%	-20.0%	3.8	.	-4.6%
O=C(Cn1c(=O)oc2ccccc21)NCc1ccccc1Cl	-4.0%	48.5%	11.6	.	-8.8%
COc1ccc2cc(C(=O)C3CCCN(Cc4cccc(C)n4)C3)ccc2c1 (stereo unspecified)	?	?	-67.5*	?	?
Cc1cccc(CN2CCN(C(=O)Cc3ccccc3)CC2)c1	?	-13.8%	24.9	1.9%	-5.4%
CCN(CC(=O)Nc1ccc(OC)c(OC)c1)S(=O)(=O)c1ccc(C)cc1	.	12.6µM*	-33.4	?	-11.7%
O=C(CSc1nccn1Cc1ccccc1)Nc1ccc2c(c1)OCO2	-9.7%	63.0%	6.8	.	-4.1%
COc1cccc(-c2nc3c(C#N)c[nH]n3c2NC2CCCCC2)c1	-19.6%	11.1%	2.6	.	-19.1%
COc1ccc(NC(=O)/C=C/c2cc(Br)ccc2OC)cc1	.	-1.5%	-29.0	?	-16.2%
COc1ccc(N=C2NN=C(c3ccc4c(c3)OCCO4)CS2)cc1	.	2.0%	4.9	?	-9.8%
CCCNc1nc2c(c(=O)n(C)c(=O)n2C)n1Cc1cccc(C)c1	?	?	-62.3*	?	-29.4%
COc1ccc(C=C2C=C(C(C)(C)C)C(=O)C(C(C)(C)C)=C2)cc1OC	-13.7%	22.4µM*	-98.6*	?	-23.0%
CCc1c(C)nc(N)nc1N1N=C1SCC(=O)OC	-3.2%	5.6%	-60.5*	18.4%	3.2%
COc1cccc(Cn2c(=O)cnc3cnc(Oc4ccccc4)nc32)c1	.	-16.6%	.	.	.
CC(C)c1ccc(NC(=O)CSC2=Nc3ccccc3C3=NC(CC(=O)NCc4ccc(F)cc4)C(=O)N23)cc1 (stereo unspecified)	-10.8%	0.0%	-11.9	.	-8.7%
Cn1cccc1C(=O)Nc1nc(-c2ccccn2)cs1	.	-16.3%	-87.8*	14.1µM*	.
CCc1ccccc1NC(=O)CSc1nc2n[nH]c(C)c2c(=N)n1-c1ccc(OC)cc1	.	?	16.1	11.2µM*	?
O=C(Nc1nc(-c2ccccn2)cs1)c1ccc(Cl)s1	3.16µM*	-8.3%	-96.4*	?	?
COc1cccc(/C=N/NC(=O)c2ccoc2C)c1O	4.47µM*	-29.2%	-81.8*	10µM*	?
O=C1CC2OCC=C3CN4CCC56c7cc([N+](=O)[O-])ccc7N1C5C2C3CC46 (stereo unspecified)	i	2.3%	-88.2*	-0.5%	-1.2%
Cc1cccc(C)c1NC(=O)C1(C)CSCC(=O)N1CCc1c[nH]c2ccccc12 (stereo unspecified)	i	5.3%	27.8	.	2.4%
C[N+]1(CC(=O)c2ccc(I)cc2)CCCc2ccccc21 (stereo unspecified)	-13.4%	.	.	.	-26.5%
CCc1ccc(NC(=O)C(NS(=O)(=O)c2cccs2)C(C)C)cc1 (stereo unspecified)	1.6%	-14.9%	-2.6	.	0.8%
Cc1ccc(NC(=O)c2sc(C)nc2C)c(C)c1	-17.5%	0.4%	-31.9	2.9%	-5.9%
Cc1n[nH]c(C)c1Cc1c(F)cccc1Cl	.	-9.1%	-38.9	-0.9%	.
Cc1ccc2[nH]cc(C(=O)CCl)c2c1	?	11.2µM*	-91.1*	25.1µM*	-25.1%
SMILES	Vaccinia mCherry	FMDV antiviral	HCMV antiviral	HCV inhibitor	VACV Venus inh
O=C(CCn1cnc2onc(-c3ccc(F)cc3)c2c1=O)Nc1cccc(C(F)(F)F)c1	-16.5%	-18.8%	-85.8*	.	-13.3%
COc1cc([N+](=O)[O-])c2nc(C)ccc2c1[N+](=O)[O-]	-7.7%	-19.8%	-3.4	6.31µM*	-21.2%
CCc1ccc(OC(C)C(=O)N2CCC(c3nc4ccccc4s3)CC2)cc1 (stereo unspecified)	-0.7%	?	-14.3	.	-26.2%
COc1ccc(Cl)cc1S(=O)(=O)NCc1ccc2c(c1)CCN2C(=O)c1cccc(C)c1	-13.8%[7.34 µM]	19.1%	-86.8*	.	-8.0%[7.34 µM]
O=C(NCCCc1nc2ccccc2n1Cc1cccc(Cl)c1)c1ccco1	-2.6%[7.34 µM]	?	-75.9*	.	-7.6%[7.34 µM]
COc1cc(OC)cc(C(=O)Nc2nnc(SCC(=O)NCc3ccco3)s2)c1	-13.6%	100µM*	41.7	-1.8%	-10.0%
Cc1ccc(-n2ncc3c(N4CCC(C)CC4)ncnc32)cc1C	-3.2%	-49.6%	-25.1	.	-9.3%
COc1ccc(-n2nc3c(N4CCC(C(=O)NCc5ccco5)CC4)nnc(C)c3c2C)cc1	.	-9.4%	.	3.4%	.
Cc1ccccc1NC(=O)c1sc2nc(-c3ccncc3)ccc2c1N	-16.3%	0.0%	?	.	4.3%
Nc1c(-c2nc(-c3ccncc3)no2)nnn1CC(=O)Nc1ccccc1	-12.1%	-1.0%	?	.	-12.6%
CCCc1ccc(NC(=O)C2CCN(c3cnccn3)CC2)cc1	-0.4%	-15.7%	-64.0*!	?	-22.1%
O=C(c1csnn1)N1CCC2(CCCN(Cc3cc(C(F)(F)F)cc(C(F)(F)F)c3)C2)CC1	.	-0.5%	.	.	.
COCCNC(=O)C1(C)CCCN(C(=O)c2ccc(C)c(F)c2)C1 (stereo unspecified)	37.8%	-12.4%	-31.6	.	-1.6%
Cc1ccc(C)c(Cn2c(=O)cc(C(F)(F)F)c3c(C)nn(C)c32)c1	-4.3%	-7.6%	10.1	.	-2.4%
Cc1ccc(-c2cc(C(=O)NCCCN3CCOCC3)c3ccccc3n2)cc1	-17.9%	7.1%	-9.6	-3.9%	-12.5%
COc1cccc(C(=O)N(Cc2nc(-c3ccc(Cl)cc3)no2)C(C)C)c1OC	0.0%	0.0%	-4.0	.	5.1%
O=C(Nc1nc(-c2ccccn2)cs1)c1ncc(Cl)c(Cl)c1Cl	.	-23.8%	-6.4	-9.9%	-9.0%
CC(=O)c1c(C)[nH]c(C(=O)OCc2ccccc2F)c1C	-14.6%	15.2%	?	17.8µM*	-9.4%
CCN(CC)S(=O)(=O)c1cccc(NC(=O)COc2ccc(F)cc2Br)c1	-10.1%	?	-5.7	11.2µM*	-10.0%
CCC(CC)C(=O)Nc1nnc(S(=O)(=O)N(C)c2cc(C)cc(C)c2)s1	-7.6%	-9.5%	93.2	.	-3.4%
COc1ccccc1CNC(=O)c1c(N)n(CCCN2CCOCC2)c2nc3ccccc3nc12	12.6µM*	-8.4%	-29.7	.	?
COc1ccc(NS(=O)(=O)c2cc(NC(=O)[C@@H](NC(=O)c3ccccc3)C(C)C)ccc2C)cc1	-15.5%	58.8%	-87.4*	?	-28.7%
COc1ccc(Cl)cc1NC(=O)c1c(-c2ccccc2)noc1C	-9.1%	-31.1%	17.2	?	-4.8%
CCCCOc1ccc(C(=O)Nc2ccc(CN3CCOCC3)cc2)cc1	.	?	?	10µM*	.
Cc1ccc(NC(=O)c2cc(S(=O)(=O)N3CCOCC3)cs2)cc1	-24.2%	?	4.2	?	-17.3%
CCSc1nc2ccccc2n1C(=O)/C=C\c1ccc(OC)c(OC)c1	12.6µM*	12.6µM*	-97.9*	14.1µM*	?
COc1ccc(-c2nc(C(=O)NCCCN3CCOCC3)cc3c2[nH]c2ccccc23)cc1OC	-21.1%	?	3.4	12.6µM*	-17.0%
CCCCOC(=O)n1c(=O)oc2ccccc21	.	16.8%	-101.1*	14.9%	-17.3%
CCc1ccc(-n2nc(CO)c(C(=O)NC(C)c3ccc(Cl)cc3)n2)cc1 (stereo unspecified)	-15.8%	-14.2%	-0.4	.	-15.9%
COc1cc(C(=O)NC2CCN(C)CC2)ccc1Nc1ncc2c(n1)N(C1CCCC1)CCC(=O)N2C(C)C	?	-1.1%	.	27.8%[8.37 µM]	?
